Source: PubChem BioAssay (National Center for Advancing Translational Sciences (NCATS))
Shown is part of a subset that was picked to be rich in hits.
Gal4-VP16 FLuc – Gal4-VP16 reporter inhibition counter-screen | Drosophila S2 Gal4-VP16 UAS-luciferase, luminescence, 20 h | AID 2546 | hit rate 3.5% among 310,000 | Potency, µM (series often up to 53.6 µM), usual class: inhibitors;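 further: Gal4-VP16 expression switched on by copper sulfate through the metallothionein promoter; nearly all actives have a fitted effect of over 50% in size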
RORgamma inh – ROR gamma (mouse) transcription inhibition; P51450; Drosophila S2 Gal4-RORgamma UAS-luciferase reporter, 20 h; hit rate 5.4% among 310,000; Potency, µM (series often up to 53.6 µM), usual class: inhibitors; further: nearly all actives have a fitted effect of over 60% in size
Target sequence (P51450 whole entry, looked up, the tested form may be a part): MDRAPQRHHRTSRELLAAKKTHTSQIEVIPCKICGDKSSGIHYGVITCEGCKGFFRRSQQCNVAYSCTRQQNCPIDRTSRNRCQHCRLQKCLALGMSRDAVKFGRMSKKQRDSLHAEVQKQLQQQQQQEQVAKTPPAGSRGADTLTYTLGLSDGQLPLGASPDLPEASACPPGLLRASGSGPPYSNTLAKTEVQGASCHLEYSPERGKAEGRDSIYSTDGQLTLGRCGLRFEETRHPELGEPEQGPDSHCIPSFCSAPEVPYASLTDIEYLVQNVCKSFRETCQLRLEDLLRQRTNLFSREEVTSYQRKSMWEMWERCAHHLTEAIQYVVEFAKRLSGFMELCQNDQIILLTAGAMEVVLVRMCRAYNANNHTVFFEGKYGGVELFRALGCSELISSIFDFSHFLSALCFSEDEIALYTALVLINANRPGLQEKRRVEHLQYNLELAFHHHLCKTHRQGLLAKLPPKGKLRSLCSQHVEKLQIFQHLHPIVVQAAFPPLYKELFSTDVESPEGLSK
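Drosophila S2 cells stably expressing Gal4-DBD/mouse RORγ fusion under metallothionein promoter plus UAS-luciferase; compound 1 h, then 700 uM CuSO4 induction for 20 h at ambient temperature; inhibition read as reduced luminescence.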
a7 integrin act – activators of alpha7 integrin expression for muscular dystrophy | alpha7betagal myoblasts, beta-gal FDG fluorescence, 48 h | Potency, µM (top dose mostly 38.3 µM), most hits filed as activators | hit rate 0.064% among 350,000 | AID 624291; further: nearly all actives have a fitted effect of over 60% in size
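alpha7betagal+/- myoblasts (passage 13, 250/well) treated 48 h at 37C with compounds at 1:260 dilution of DMSO stock. Lysed, then beta-galactosidase activity read as FDG fluorescence (ex 480/em 540) after 30 min, with pre-read for autofluorescence.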
Giardia killer – kills Giardia lamblia. hit rate 0.15% among 340,000. Giardia lamblia trophozoite viability. activity change, % at 7.66 µM, hits read low; in the data active means activity change below about -80%; inconclusive means between about -30% and that limit;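 further: parasites exposed to compound for two days anaerobically before the ATP read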
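Giardia lamblia trophozoites (100 cells/well) were incubated with compounds for 48 h at 37 deg C under anaerobic conditions. Viability was read as ATP content by one-step luminescence after 15-30 min at room temperature.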
ERG Ets-DNA blk – blocks human ERG Ets domain binding to DNA | fluorescence polarization, His-ERG Ets domain / labelled DNA | Potency, µM (highest dose often 76.9 µM), usual class: inhibitors | hit rate 0.028% among 370,000; active means well fitted inhibition curve with a large enough effect in the polarisation, with a control signal flat; inconclusive means small, poorly fitted or top-dose-only effect, or effect the other way, or a change in a side signal; inactive means no such curve, though single readings can be large or run the other way; the % refers to the polarisation;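 further: polarization taken with two DNA probes labelled with fluorescein and Texas red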
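His-tagged ERG Ets domain (1 uM in the protein solution; 300mM KCl, 50mM Tris-HCl, 1mM EDTA, 1mM DTT, pH 7.5) received compound, then a probe mix of 5 nM fluorescein-DNA and 100nM Texas-615-DNA. Fluorescence polarization was read for both dyes.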
A number is an active result; [ ] = another dose, or the depositor's remark. Unless noted, the call rests on the fitted dose curve; in most records, active means well fitted curve in the direction sought with a large enough effect; inconclusive means small, poorly fitted or top-dose-only effect, or another doubt; inactive means no such curve, though single readings can be large; an effect the other way counts as inactive or inconclusive.

How did O=C(c1ccc(OC2CCN(CCO)CC2)cc1)N1CCCC1 do in these assays?
Gal4-VP16 FLuc: inactive; RORgamma inh: inactive; a7 integrin act: inactive; Giardia killer: inactive; ERG Ets-DNA blk: inactive

What do the screens show for `CCOC(=O)C(=Cc1cc(=O)c(OC)co1)C(=O)OCC`?
Gal4-VP16 FLuc: 5µM; RORgamma inh: 4.5µM; a7 integrin act: inactive; Giardia killer: inactive; ERG Ets-DNA blk: inactive

Results for N#C/C(=C\c1ccc(N2CCOCC2)o1)C(=O)NC1CCCCC1 ?
Gal4-VP16 FLuc: inactive; RORgamma inh: inactive; a7 integrin act: inactive; Giardia killer: inactive; ERG Ets-DNA blk: inactive

How did CN1CCN(Cc2cc(Cl)c3cccnc3c2OC(=O)c2cccs2)CC1 do in these assays?
Gal4-VP16 FLuc: 13µM; RORgamma inh: 4.5µM; a7 integrin act: inactive; Giardia killer: inactive; ERG Ets-DNA blk: inactive

What do the screens show for `NS(=O)(=O)c1ccc(NC(=O)CN2CCN(c3ccc(F)cc3)CC2)cc1`?
ERG Ets-DNA blk: inactive

Results for O=C(N/N=C/c1ccc(O)cc1O)C1CC1 ?
a7 integrin act: inactive; Giardia killer: inactive; ERG Ets-DNA blk: inactive

What do the screens show for `N#Cc1ncc(Cc2ccccc2)nc1C#N`?
Gal4-VP16 FLuc: 14µM; RORgamma inh: inactive[1.91 µM]; a7 integrin act: inactive; Giardia killer: inactive; ERG Ets-DNA blk: inactive

What do the screens show for `CCc1c(C)nc2c(-c3ccccc3)c(C)[nH]n2c1=O`?
Gal4-VP16 FLuc: inconclusive; RORgamma inh: 11µM; a7 integrin act: inactive; Giardia killer: inactive; ERG Ets-DNA blk: inactive

How did CN(C)CCCn1cnc2c(c1=N)C(c1ccccc1)c1ccc3ccccc3c1O2 (centres undefined) do in these assays?
Gal4-VP16 FLuc: inconclusive; RORgamma inh: 18µM; a7 integrin act: inactive; Giardia killer: inconclusive; ERG Ets-DNA blk: inactive

What do the screens show for `COc1cc(/C=C2/C(=O)ON=C2C)cc(Cl)c1O`?
Gal4-VP16 FLuc: inconclusive; RORgamma inh: 13µM; a7 integrin act: inactive; Giardia killer: inactive; ERG Ets-DNA blk: inactive

How did CCCN(C(=O)CSCC(=O)Nc1ccc(OC)cc1)c1c(N)n(Cc2ccccc2)c(=O)[nH]c1=O do in these assays?
a7 integrin act: inactive; Giardia killer: inactive; ERG Ets-DNA blk: inactive

What do the screens show for `O=C(N/N=C/c1ccncc1)c1ccccn1`?
Gal4-VP16 FLuc: inactive; RORgamma inh: inactive; a7 integrin act: inactive; Giardia killer: inactive; ERG Ets-DNA blk: inactive

What do the screens show for `Cc1ccc(NC(=S)NCc2ccco2)c(C)c1`?
Gal4-VP16 FLuc: inconclusive; RORgamma inh: 16µM; a7 integrin act: inactive; Giardia killer: inactive; ERG Ets-DNA blk: inactive

Results for Cc1cc(C(=O)COC(=O)c2ccccc2O)c(C)n1Cc1cccs1 ?
Gal4-VP16 FLuc: 7.1µM; RORgamma inh: 3.5µM; a7 integrin act: inactive; Giardia killer: inconclusive; ERG Ets-DNA blk: inactive

What do the screens show for `Cc1cccnc1NC(=S)Nc1ccc(Cl)c(Cl)c1`?
Gal4-VP16 FLuc: inconclusive; RORgamma inh: inconclusive; a7 integrin act: inactive; Giardia killer: inactive; ERG Ets-DNA blk: inactive

How did COC(=O)CCC(=O)Oc1ccc(OC(=O)CCC(=O)OC)cc1 do in these assays?
Gal4-VP16 FLuc: inconclusive; RORgamma inh: 13µM

How did Cn1c(=O)c2c(nc(Sc3ncccn3)n2Cc2ccc(Cl)cc2)n(C)c1=O do in these assays?
Gal4-VP16 FLuc: 16µM; RORgamma inh: inactive; a7 integrin act: inactive; Giardia killer: inactive; ERG Ets-DNA blk: inactive

Results for Cc1ccccc1C(=O)Nc1nnc(CC(=O)N/N=C/c2ccco2)s1 ?
Gal4-VP16 FLuc: inactive; RORgamma inh: inactive; a7 integrin act: inactive; Giardia killer: inactive; ERG Ets-DNA blk: inactive

Results for Cc1ccc(-c2nnnn2C2C/C(=N\NC(N)=S)C3OCC2O3)cc1 (centres undefined) ?
Gal4-VP16 FLuc: inconclusive; RORgamma inh: 10µM; a7 integrin act: inactive; Giardia killer: inactive; ERG Ets-DNA blk: inactive

What do the screens show for `CCCC(NC(=O)CCc1c(C)c2cc3c4c(oc3c(C)c2oc1=O)CCCC4)C(=O)O` (centres undefined)?
Gal4-VP16 FLuc: inactive; RORgamma inh: 0.79µM; a7 integrin act: inactive; Giardia killer: inactive; ERG Ets-DNA blk: inactive

What do the screens show for `CC(C)OC(=O)c1cn(Cc2c(F)cccc2F)c2sc(-c3ccc(NC(=O)C(C)C)cc3)c(CN(C)Cc3ccccc3)c2c1=O`?
Gal4-VP16 FLuc: inactive; RORgamma inh: inactive

How did O=C(Nc1nnc(-c2ccco2)o1)c1ccc(Cl)s1 do in these assays?
Gal4-VP16 FLuc: 0.63µM; RORgamma inh: 2µM; a7 integrin act: inactive; Giardia killer: inactive; ERG Ets-DNA blk: inactive

Results for S=C(NCc1ccco1)Nc1ccc(Oc2ccccc2)cc1 ?
Gal4-VP16 FLuc: inconclusive; RORgamma inh: 6.3µM; a7 integrin act: inactive; Giardia killer: inactive; ERG Ets-DNA blk: inactive

What do the screens show for `COc1cc(NS(=O)(=O)c2c(C(=O)N3CCCCC3)c(C)n(C)c2C)cc(OC)c1OC`?
ERG Ets-DNA blk: inactive

How did CC(C)Oc1ccccc1C1(c2ccccc2)NC(=O)NC1=O (centres undefined) do in these assays?
Gal4-VP16 FLuc: inactive; RORgamma inh: inactive[1.91 µM]; a7 integrin act: inactive; Giardia killer: inactive; ERG Ets-DNA blk: inactive

What do the screens show for `CCOc1cc(C(=S)N2CCCC2)ccc1O`?
Gal4-VP16 FLuc: inactive; RORgamma inh: inactive; a7 integrin act: inactive; Giardia killer: inactive; ERG Ets-DNA blk: inactive

How did O=C(Nc1ncc(Cc2cccc(C(F)(F)F)c2)s1)C1CCCO1 (centres undefined) do in these assays?
Gal4-VP16 FLuc: inactive; RORgamma inh: inactive; a7 integrin act: inactive; Giardia killer: inactive; ERG Ets-DNA blk: inactive

What do the screens show for `S=c1[nH]ccn1-c1cccc(Cl)c1Cl`?
Gal4-VP16 FLuc: inconclusive; RORgamma inh: 7.9µM; a7 integrin act: inactive; Giardia killer: inactive; ERG Ets-DNA blk: inactive

What do the screens show for `CC1Cc2cc(S(=O)(=O)NCCc3ccccc3)ccc2N1C(=O)C1CCC1` (centres undefined)?
ERG Ets-DNA blk: inactive

How did CC(=O)Nc1ccccc1NS(=O)(=O)c1ccccc1NO do in these assays?
Giardia killer: inactive

Results for COc1ccc(N=c2nc(-c3ccccc3)n(-c3ccc(C)cc3)s2)cc1 ?
Giardia killer: inactive

Results for COC(=O)c1cnc(N2CCN(c3ccc(OC)cc3)CC2)c2ccccc12 ?
ERG Ets-DNA blk: inactive

What do the screens show for `Cc1ccc(OCc2ccc(C(=O)Nc3nc4ccccc4n3Cc3ccccc3)o2)c([N+](=O)[O-])c1`?
Gal4-VP16 FLuc: 0.32µM; RORgamma inh: inconclusive; a7 integrin act: inactive; Giardia killer: inactive; ERG Ets-DNA blk: inactive
